Among the data in ChEMBL document CHEMBL3433997, “St. Jude Leishmania screening dataset” (2016) are inhibition values, retold here.

Format in all cases: functional
Test [1] concerns the target Solute carrier family 2, facilitated glucose transporter member 1 (Homo sapiens) (UniProt P11166). Nature of the test: ST_JUDE_LEISH: Cytotoxicity at 2uM final concentration against transgenic Leishmania Mexicana promastigotes LmGLUT1 that are glucose transport deficient and complemented with the human glucose transporter GLUT1. Activity is measured by DNA content using SYBR green in vitro.

For test [2], the target named is Hexose transporter 1 (Plasmodium falciparum) (UniProt O97467). The test is described as follows: ST_JUDE_LEISH: Cytotoxicity at 2uM final concentration against transgenic Leishmania Mexicana promastigotes LmPfHT that are glucose transport deficient and complemented with the Plasmodium falciparum hexose transporter. Activity is measured by DNA content using SYBR green in vitro.

Test [3] has as its target Glucose transporter (Leishmania mexicana) (UniProt O61059). Nature of the test: ST_JUDE_LEISH: Cytotoxicity at 2uM final concentration against transgenic Leishmania Mexicana promastigotes LmGT2 that are glucose transport deficient and complemented with the L. Mexicana glucose transporter 2. Activity is measured by DNA content using SYBR green in vitro.

Sequence of Solute carrier family 2, facilitated glucose transporter member 1 (Homo sapiens) (P11166 whole entry): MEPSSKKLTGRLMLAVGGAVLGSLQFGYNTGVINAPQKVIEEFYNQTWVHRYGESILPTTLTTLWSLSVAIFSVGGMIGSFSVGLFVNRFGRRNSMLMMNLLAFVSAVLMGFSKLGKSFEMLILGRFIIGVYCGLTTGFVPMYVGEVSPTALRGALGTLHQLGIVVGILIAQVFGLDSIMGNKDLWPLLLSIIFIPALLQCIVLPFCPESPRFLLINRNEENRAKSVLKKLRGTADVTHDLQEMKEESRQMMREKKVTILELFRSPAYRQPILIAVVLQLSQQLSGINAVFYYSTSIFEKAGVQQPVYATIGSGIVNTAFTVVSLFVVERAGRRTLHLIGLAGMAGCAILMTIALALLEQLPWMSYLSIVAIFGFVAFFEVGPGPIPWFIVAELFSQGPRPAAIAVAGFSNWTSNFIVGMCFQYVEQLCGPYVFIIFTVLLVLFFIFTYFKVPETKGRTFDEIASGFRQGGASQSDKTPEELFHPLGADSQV

For orientation: inhibition means the drop in the measured response relative to a control, in per cent. On to `Cc1ccc(NC(=O)Nc2ccc(Cl)cc2)cc1-c1ccc(C(=O)Nc2ccncc2)cc1`, for which the inhibition in test [1] was found to be 2.15%; in test [2] it was 1.58%; in test [3] it was 0.65%.
Take `COc1ccc2nccc([C@@H](O)CN3CCC(NC(=O)c4ccc5nc(-n6cccc6)sc5c4)CC3)c2c1`: the inhibition in test [1] was determined as 6.02%; in test [2] it was 5.93%; in test [3], 4.22%.
Taken in the same sequence, the figures for `CCC1(CC)N=C(N)N=C(N)C1c1ccc(Cl)c(Cl)c1` (stereo unspecified) were -0.44%, 0.07% and 0.44%.
Taken in the same sequence, the figures for `CCc1ccc(NC(=O)c2ccc(CN3CCCN(Cc4cccc(O)c4)CC3)cc2)cc1` were -0.63%, -1.78% and 2.57%.
For `Cc1nc2ccccc2c(=O)n1/N=C/c1ccccc1[N+](=O)[O-]`, the inhibition in test [1] turned out to be 3%; in test [2], 1.45%; in test [3], 2.65%.
On the same counts, the results for `CC(C)Cc1cnc2nc(N)nc(N)c2c1` are 1.42%, 2.76% and 1.4%.
On the same counts, the results for `COc1ccc2c(N/N=C/c3ccccc3[N+](=O)[O-])ccnc2c1` are 4.94%, -0.53% and 3.75%.
In the case of `COc1ccc(N2CCN(c3nc(N)c4cc(OC)c(OC)cc4n3)CC2C)cc1` (stereo unspecified), the inhibition was 0.19% in test [1], 1.45% in test [2] and -0.49% in test [3].
On the same counts, the results for `Cc1ccn2c(N(Cc3ccccc3)C(=O)c3ccc(Cl)c(Cl)c3)c(-c3ccccc3)nc2c1` are 4.28%, 3.03% and 0.79%.
As for `CC(C)(C)c1ccc(S(=O)(=O)Nc2cc(Cl)ccc2Cn2ccc(N3CCNCC3)nc2=O)cc1`, the inhibition is -1.22% in test [1], -3.39% in test [2] and -1.02% in test [3].
Taken in the same sequence, the figures for `Cc1nn(-c2ccnc3cc(Cl)ccc23)c(C)c1C(=O)NCc1cc(Cl)cc(Cl)c1` were 0.16%, -0.98% and 1.27%.
With `CC(C)CNCc1cccc(-c2ccccc2CNC2CCN(Cc3ccccc3)CC2)c1`, the inhibition was 5.47% in test [1], 4.95% in test [2] and 7.56% in test [3].
Taken in the same sequence, the figures for `CSc1cccc(Nc2nc3ccc(S(=O)(=O)NCC(C)C)cc3n2C(C)C(C)C)c1` (stereo unspecified) were 2.75%, 4.12% and 2.98%.
Consider `COc1ccc2cc(-c3nc(-c4c(Cl)cccc4Cl)[nH]c3-c3ccnc(NCCCN4CCN(C)CC4)c3)ccc2c1`, for which the inhibition was -1.11% in test [1], -1.01% in test [2] and -5.14% in test [3].
On the same counts, the results for `CN1CCC(NCc2ccc(-c3ccc(S(=O)(=O)NCc4ccccc4)c(F)c3)cc2)CC1` are 12.7%, 13.2% and 7.68%.
Regarding `Cc1cc(NC(=O)Nc2cccc(C#N)c2)c2ccccc2n1`, the inhibition is 4.37% in test [1], 4.11% in test [2] and 3.04% in test [3].
Consider `C=CC[C@H](C[C@H](O)[C@H](Cc1ccccc1)NC(=O)c1ccc(-c2cccnn2)cc1)C(=O)NC1CCCCC1`, for which the inhibition is -1.55% in test [1], -0.85% in test [2] and -1.31% in test [3].
`Cc1ccc(F)cc1S(=O)(=O)Nc1ccc(CCN2CCC(N3CCCCC3)CC2)cc1`: the inhibition in test [1] was 0.5%; in test [2], -0.31%; in test [3], 1.36%.
Taken in the same sequence, the figures for `O=C(/C=C/c1ccc(Cl)c(Cl)c1)NC1CCC(CN2CCC(c3nc4cc(O)ccc4[nH]3)CC2)CC1` (stereo unspecified) were 2.81%, 3.99% and 2.71%.
Taken in the same sequence, the figures for `COc1ccc2ncc(Cl)c(CCN3CCC(NCc4ccc5c(n4)NC(=O)CO5)CC3)c2c1` were 7.95%, 5.92% and 6.59%.
Taken in the same sequence, the figures for `Cc1noc(C)c1-c1ccc2c(Nc3ccccc3C(C)(C)C)c(C(=O)NCc3ccc4c(c3)OCO4)cnc2c1` were -1.21%, 2.69% and -0.92%.
Regarding `CC(C)CN1CCCN(Cc2cccc(NC(=O)c3ccc(Cl)c(Cl)c3)c2)CC1`, the results for the inhibition in test [1], in test [2] and in test [3] were 10.4%, 10.2% and 4.5%, respectively.
Taken in the same sequence, the figures for `CCN(CC)CCN(Cc1ccc(-c2ccc(C(F)(F)F)cc2)cc1)C(=O)Cn1c(CCc2ccc(F)c(F)c2F)nc(=O)c2ccc(F)cc21` were 3.42%, 0.08% and -0.03%.
Taken in the same sequence, the figures for `Cc1cc(C(=O)CN2C(=O)NC3(CCCc4ccccc43)C2=O)c(C)n1Cc1ccc(F)cc1` (stereo unspecified) were 2.81%, 2.54% and 5.14%.
Taken in the same sequence, the figures for `O=C(/C=C/c1ccc(C(F)(F)F)cc1)N1CCc2cc3nccc(N4CCN5CCC[C@H]5C4)c3cc21` were 1.68%, 2.34% and 0.92%.
As to `CC1CC(C)CN(CC(O)CNC(=O)Nc2ccc(Br)cc2)C1` (stereo unspecified), the figures for the inhibition in test [1], in test [2] and in test [3] were 6.62%, 5.27% and 3.33%, respectively.
Take `N=c1[nH]c2cccc3ccc4cccc1c4c32`: the inhibition in test [1] amounted to 9.96%; in test [2], 9.29%; in test [3], 7.95%.
On to `O=c1[nH]ccc2nc(N[C@@H]3CCCNC3)nc(Nc3ccc(S(=O)(=O)N4CCOCC4)cc3)c12`, for which the results for the inhibition in test [1], in test [2] and in test [3] were 0.92%, 2.1% and -0.68%, respectively.
On the same counts, the results for `CC(CNCc1cn(Cc2cc(Br)cc(Br)c2)c2ccccc12)CNc1cc(=O)c2ccccc2[nH]1` (stereo unspecified) are 0.59%, 1.26% and 1.07%.
On to `CCN(CC)CCN(Cc1ccc(-c2ccc(C(F)(F)F)cc2)cc1)C(=O)Cn1nc(-c2ccc(C(F)(F)F)cc2)ccc1=O`, for which the inhibition in test [1] stood at 1.46%; in test [2] it was 2.04%; in test [3] it was 2.83%.
Take `COc1ccc(-c2cccc(NC(=O)c3ccc(Cl)cc3)c2)cc1CN1CCCN(C)CC1`: the figures for the inhibition in test [1], in test [2] and in test [3] were 7.89%, 8.76% and 7.23%, respectively.
On the same counts, the results for `Cc1cccc(C(=O)Nc2ccnc(N(C)CCCN(C)Cc3cccc(C#N)c3)c2)c1` are 5.76%, 4.86% and 2.02%.
